# Assay results as given in article PMC8384837, “Expanding the binding specificity for RNA recognition by a PUF domain”.
# Positions count from the first letter of the chain named.
# Assays:
# Assay in all cases: yeast three-hybrid, YBZ-1, SC-Leu-His + 0.5 mM 3-AT, 4 days
# Conditions in all cases: tags: N-Gal4 AD-HA kept; label: inside an RPR1-promoter hybrid RNA with tandem MS2 sites; ssRNA
# [1] = biological target: PUM1 PUF domain R4-SFP (Homo sapiens, UniProt Q14671 828-1176, N971S;H972F;Q975P)
# In short: (§1)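 Pumilio-1 PUF domain libraries, randomized (NNK) at the three base-contacting residues of each repeat, were co-expressed with matching RNA elements from a centromeric plasmid in strain YBZ-1 (LexA–MS2 coat fusion, HIS3 reporter). Transformants were plated on SC-Leu (input) and SC-Leu-His + 0.5 mM 3-AT (selection) for four days, and repeat regions were PCR-amplified and Illumina-sequenced. The interaction score is the log2 change in variant frequency from input to selection, with pseudocount 1 where absent.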
# [2] = biological target: PUM1 PUF domain R4-CNG (Homo sapiens, UniProt Q14671 828-1176, N971C;H972N;Q975G)
# In short: as §1
# [3] = biological target: PUM1 PUF domain R4-CRR (Homo sapiens, UniProt Q14671 828-1176, N971C;H972R;Q975R)
# In short: as §1
# [4] = biological target: PUM1 PUF domain R8-SWF (Homo sapiens, UniProt Q14671 828-1176, N1122S;Y1123W;Q1126F)
# In short: as §1
# [5] = biological target: T1, PUM1 PUF domain R6-TFM (Homo sapiens, UniProt Q14671 828-1176, N1043T;Y1044F;Q1047M)
# T1 sequence: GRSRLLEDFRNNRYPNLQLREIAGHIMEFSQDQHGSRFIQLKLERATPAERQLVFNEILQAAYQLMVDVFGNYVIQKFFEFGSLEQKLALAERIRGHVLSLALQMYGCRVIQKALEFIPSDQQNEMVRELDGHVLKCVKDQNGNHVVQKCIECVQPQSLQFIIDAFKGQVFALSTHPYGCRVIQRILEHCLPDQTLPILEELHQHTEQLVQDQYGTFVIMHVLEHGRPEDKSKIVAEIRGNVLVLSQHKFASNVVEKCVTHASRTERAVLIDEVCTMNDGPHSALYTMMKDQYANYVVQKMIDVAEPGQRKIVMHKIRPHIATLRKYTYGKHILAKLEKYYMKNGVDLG
# In short: as §1
# [6] = biological target: T2, PUM1 PUF domain R6-VWG (Homo sapiens, UniProt Q14671 828-1176, N1043V;Y1044W;Q1047G)
# T2 sequence: T1 sequence with T216V, F217W, M220G
# In short: as §1
# [7] = biological target: PUM1 PUF domain R3-GWM (Homo sapiens, UniProt Q14671 828-1176, C935G;R936W;Q939M)
# In short: as §1
# [8] = biological target: PUM1 PUF domain R5-NSR (Homo sapiens, UniProt Q14671 828-1176, C1007N;R1008S;Q1011R)
# In short: as §1
# [9] = biological target: PUM1 PUF domain R3-RVM (Homo sapiens, UniProt Q14671 828-1176, C935R;R936V;Q939M)
# In short: as §1
# [10] = biological target: PUM1 PUF domain R5-SIC (Homo sapiens, UniProt Q14671 828-1176, C1007S;R1008I;Q1011C)
# In short: as §1
sequence,measurement,setting,value
GGCUAGAACUAGUGGAUCCCCCGGCGCCCGGCGGCUCGAGCCCGGGUAAGUGUAUAUAGUCUGCAUGCCGCCGGGCGCCAUGCCUGCAGGUCGACUCUAGAAAACAUG,binding signal,[1],7.15 log2 enrichment (interaction score)
same,binding signal,[2],4.94 log2 enrichment (interaction score)
GGCUAGAACUAGUGGAUCCCCCGGCGCCCGGCGGCUCGAGCCCGGGUAAGUGUACAUAGUCUGCAUGCCGCCGGGCGCCAUGCCUGCAGGUCGACUCUAGAAAACAUG,binding signal,[1],6.2 log2 enrichment (interaction score)
same,binding signal,[3],3.13 log2 enrichment (interaction score)
same,binding signal,[2],2.39 log2 enrichment (interaction score)
GGCUAGAACUAGUGGAUCCCCCGGCGCCCGGCGGCUCGAGCCCGGGUAAGCGUAAAUAGUCUGCAUGCCGCCGGGCGCCAUGCCUGCAGGUCGACUCUAGAAAACAUG,binding signal,[4],1.73 log2 enrichment (interaction score)
GGCUAGAACUAGUGGAUCCCCCGGCGCCCGGCGGCUCGAGCCCGGGUAAGUGAAAAUAGUCUGCAUGCCGCCGGGCGCCAUGCCUGCAGGUCGACUCUAGAAAACAUG,binding signal,[5],2.84 log2 enrichment (interaction score)
same,binding signal,[6],6.85 log2 enrichment (interaction score)
GGCUAGAACUAGUGGAUCCCCCGGCGCCCGGCGGCUCGAGCCCGGGUAAGUGUAAGUAGUCUGCAUGCCGCCGGGCGCCAUGCCUGCAGGUCGACUCUAGAAAACAUG,binding signal,[7],1.14 log2 enrichment (interaction score)
GGCUAGAACUAGUGGAUCCCCCGGCGCCCGGCGGCUCGAGCCCGGGUAAGUGUCAAUAGUCUGCAUGCCGCCGGGCGCCAUGCCUGCAGGUCGACUCUAGAAAACAUG,binding signal,[8],4.06 log2 enrichment (interaction score)
GGCUAGAACUAGUGGAUCCCCCGGCGCCCGGCGGCUCGAGCCCGGGUAAGUGUAAUUAGUCUGCAUGCCGCCGGGCGCCAUGCCUGCAGGUCGACUCUAGAAAACAUG,binding signal,[9],2.43 log2 enrichment (interaction score)
GGCUAGAACUAGUGGAUCCCCCGGCGCCCGGCGGCUCGAGCCCGGGUAAGUGUAAAUAGUCUGCAUGCCGCCGGGCGCCAUGCCUGCAGGUCGACUCUAGAAAACAUG,binding signal,[7],2.49 log2 enrichment (interaction score)
same,binding signal,[4],2.33 log2 enrichment (interaction score)
same,binding signal,[10],3.43 log2 enrichment (interaction score)
same,binding signal,[6],2.67 log2 enrichment (interaction score)
same,binding signal,[2],2.92 log2 enrichment (interaction score)
GGCUAGAACUAGUGGAUCCCCCGGCGCCCGGCGGCUCGAGCCCGGGUAAGUGUUAAUAGUCUGCAUGCCGCCGGGCGCCAUGCCUGCAGGUCGACUCUAGAAAACAUG,binding signal,[8],4.06 log2 enrichment (interaction score)
